# Measurements: PubChem BioAssay (NCI)
# Compounds without any hit were thinned out: in the full panel of roughly 79,000, 15% have a hit. Active and inactive are the calls of the source. No stated cut-off is given here; in the data, active means growth inhibition above about 70%; inactive means the rest. Residues, ends and D or L forms follow the SMILES beside them. *: point of attachment. Fmoc = O=C(OCC1c2ccccc2-c2ccccc21)*; Boc = CC(C)(C)OC(=O)*
# Assay: NCI Yeast Anticancer Drug Screen. Data for the sgs1 strain (AID 173);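 further: 0% = growth of vehicle-only control cultures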
# Details: S. cerevisiae sgs1 mutant, at 100.0 µM, active compounds read high
# How it was run: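 A genetically defined yeast mutant is incubated with the test compound, and its growth is compared to that of the same strain given vehicle.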
row,Compound,growth inhibition
1,CC(C)C(=O)CC(Sc1ccc(N)cc1)c1ccccc1 (stereo unspecified),79% (active)
2,CC(C)OP(=O)(OC(C)C)/C(Cl)=N/Nc1ccc([N+](=O)[O-])cc1,98% (active)
3,O=[N+]([O-])c1cc(Cl)ccc1S(=O)(=O)c1ccc(Cl)cc1[N+](=O)[O-],84% (active)
4,CCCCCCNCCCNc1c2cc(OC)ccc2nc2cccc([N+](=O)[O-])c12,98% (active)
5,N#CCC(=O)N/N=C(\c1ccccc1)C(c1ccccc1)C1(O)C(=O)Nc2c(Cl)ccc(Cl)c21 (stereo unspecified),37% (inactive)
6,CN(C)CCNCCCNc1c2ccccc2nc2cccc([N+](=O)[O-])c12,89% (active)
7,CCC[CH2][Ge]([CH2]CCC)([CH2]CCC)[O]C(=O)C(O)c1ccccc1 (stereo unspecified),99% (active)
8,COc1ccc(-c2cc(-c3cc(C)cc(Cl)c3O)nc3[nH]c(=S)[nH]c(=S)c23)cc1,93% (active)
9,O=[N+]([O-])c1ccc(/C=C\c2ccc3c(c2)OCO3)c([N+](=O)[O-])c1,79% (active)
10,O=C1c2ccccc2N2OC3(N4CCCC4)CCCCC3C12c1ccccc1 (stereo unspecified),98% (active)
11,CC(C)OC(=O)NNc1cc(Cl)ccc1Cl,54% (inactive)
12,Cc1oc2ccccc2c(=O)c1Cn1nnc2ccccc21,68% (inactive)
13,CC1(C)OC(=O)C(=Cc2ccc([N+](=O)[O-])s2)C(=O)O1,98% (active)
14,CCN(CC)CCCNc1ccc([N+](=O)[O-])c2nc3ccc(OC)cc3c(NCCCN(CC)CC)c12,1% (inactive)
15,COc1cccc(/C=C2\S/C(=N/Nc3nc(-c4ccc([N+](=O)[O-])cc4)cs3)NC2=O)c1O,76% (active)
16,OC(Cc1cccc2ccccc12)CN1CCC(c2ccccc2)CC1 (stereo unspecified),97% (active)
17,C1=CCN([B-](c2ccccc2)[C+]2CCCCC2)C=C1,99% (active)
18,O=[N+]([O-])c1cc[n+]([O-])c(Cl)c1,100% (active)

row,Compound,growth inhibition
1,CCCNC(=O)OCc1c(COC(=O)NCCC)c(-c2ccc(Cl)c(Cl)c2)n2c1CCC2,62% (inactive)
2,CC1(C)CC(=O)C(C(=O)Nc2cccs2)=C(O)C1,99% (active)
3,O=C(NO)c1coc2ccccc2c1=O,6% (inactive)
4,COc1ccc(C(C)c2cc3c(cc2OCC(C)=O)OCO3)cc1 (stereo unspecified),77% (active)
5,CCS(=O)(=O)Nc1ccc(Nc2c3ccccc3nc3ccccc23)c(OC)c1,76% (active)
6,O=S(=O)(c1ccccc1)N1CN2CN(C1)CN(S(=O)(=O)c1ccccc1)C2,-19% (inactive)
7,CC1=NN(C(=O)c2ccccc2O)C(=O)/C1=C/c1ccco1,92% (active)
8,O=C1C=C(Br)C(=O)c2ccccc21,99% (active)
9,C[N+](C)([O-])CCCNc1c2ccccc2nc2cccc([N+](=O)[O-])c12,97% (active)
10,Cc1cccc2c(NCCCN(C)C)c3c([N+](=O)[O-])ccc(C)c3nc12,98% (active)
11,C[n+]1c(-c2ccc(/C=N/NC(=O)c3ccc(C(=O)N/N=C/c4ccc(-c5cn6ccccc6[n+]5C)cc4)cc3)cc2)cn2ccccc21,81% (active)
12,CCN(CC)CCC(=O)Nc1ccc2sc3ccccc3c(=O)c2n1,26% (inactive)
13,O=[N+]([O-])c1ccc2nc(=S)[nH]n2c1,47% (inactive)
14,O=C(c1ccccc1)[C@H]1Nc2ccc(Cl)cc2[C@H]2OCCC[C@@H]12,94% (active)
15,COc1cc([N+](=O)[O-])c2ncccc2c1Br,38% (inactive)
16,O=S(=O)(c1cccc(C(F)(F)F)c1)N1c2ccccc2-n2cccc2C1c1cccnc1 (stereo unspecified),89% (active)
17,CC(C)(C)OC(=O)NCCCCC(NC(=O)C(Cc1c[nH]c2ccccc12)NC(=O)OCC1c2ccccc2-c2ccccc21)C(=O)O (stereo unspecified) (Fmoc-Trp-Lys(Boc)-OH; configuration not given here),61% (inactive)

# Assay: NCI Yeast Anticancer Drug Screen. Data for the mlh1 rad18 strain (AID 175)
# Details: S. cerevisiae mlh1 rad18 strain growth inhibition; at 5.0 µM (retest, dose inferred, filed as 0.5); active compounds read high
# How it was run: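 Steps: expose repair-defective yeast to compound; measure growth; express inhibition against vehicle-treated controls.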
row,Compound,growth inhibition
1,CC(C)C(=O)CC(Sc1ccc(N)cc1)c1ccccc1 (stereo unspecified),-19% (inactive)
2,CC(C)OP(=O)(OC(C)C)/C(Cl)=N/Nc1ccc([N+](=O)[O-])cc1,47% (inactive)
3,O=[N+]([O-])c1cc(Cl)ccc1S(=O)(=O)c1ccc(Cl)cc1[N+](=O)[O-],25% (inactive)
4,CCCCCCNCCCNc1c2cc(OC)ccc2nc2cccc([N+](=O)[O-])c12,73% (active)
5,N#CCC(=O)N/N=C(\c1ccccc1)C(c1ccccc1)C1(O)C(=O)Nc2c(Cl)ccc(Cl)c21 (stereo unspecified),6% (inactive)
6,CN(C)CCNCCCNc1c2ccccc2nc2cccc([N+](=O)[O-])c12,73% (active)
7,CCC[CH2][Ge]([CH2]CCC)([CH2]CCC)[O]C(=O)C(O)c1ccccc1 (stereo unspecified),84% (active)
8,COc1ccc(-c2cc(-c3cc(C)cc(Cl)c3O)nc3[nH]c(=S)[nH]c(=S)c23)cc1,-31% (inactive)
9,O=[N+]([O-])c1ccc(/C=C\c2ccc3c(c2)OCO3)c([N+](=O)[O-])c1,12% (inactive)
10,O=C1c2ccccc2N2OC3(N4CCCC4)CCCCC3C12c1ccccc1 (stereo unspecified),-33% (inactive)
11,CC(C)OC(=O)NNc1cc(Cl)ccc1Cl,57% (inactive)
12,Cc1oc2ccccc2c(=O)c1Cn1nnc2ccccc21,-1% (inactive)
13,CC1(C)OC(=O)C(=Cc2ccc([N+](=O)[O-])s2)C(=O)O1,10% (inactive)
14,CCN(CC)CCCNc1ccc([N+](=O)[O-])c2nc3ccc(OC)cc3c(NCCCN(CC)CC)c12,13% (inactive)
15,COc1cccc(/C=C2\S/C(=N/Nc3nc(-c4ccc([N+](=O)[O-])cc4)cs3)NC2=O)c1O,10% (inactive)
16,OC(Cc1cccc2ccccc12)CN1CCC(c2ccccc2)CC1 (stereo unspecified),74% (active)
17,C1=CCN([B-](c2ccccc2)[C+]2CCCCC2)C=C1,0% (inactive)
18,O=[N+]([O-])c1cc[n+]([O-])c(Cl)c1,1% (inactive)

row,Compound,growth inhibition
1,CCCNC(=O)OCc1c(COC(=O)NCCC)c(-c2ccc(Cl)c(Cl)c2)n2c1CCC2,22% (inactive)
2,CC1(C)CC(=O)C(C(=O)Nc2cccs2)=C(O)C1,-36% (inactive)
3,O=C(NO)c1coc2ccccc2c1=O,13% (inactive)
4,COc1ccc(C(C)c2cc3c(cc2OCC(C)=O)OCO3)cc1 (stereo unspecified),-5% (inactive)
5,CCS(=O)(=O)Nc1ccc(Nc2c3ccccc3nc3ccccc23)c(OC)c1,77% (active)
6,O=S(=O)(c1ccccc1)N1CN2CN(C1)CN(S(=O)(=O)c1ccccc1)C2,40% (inactive)
7,CC1=NN(C(=O)c2ccccc2O)C(=O)/C1=C/c1ccco1,27% (inactive)
8,O=C1C=C(Br)C(=O)c2ccccc21,53% (inactive)
9,C[N+](C)([O-])CCCNc1c2ccccc2nc2cccc([N+](=O)[O-])c12,81% (active)
10,Cc1cccc2c(NCCCN(C)C)c3c([N+](=O)[O-])ccc(C)c3nc12,12% (inactive)
11,OC1(c2ccccc2)C2CC=CC2C1(c1ccccc1)c1ccccc1 (stereo unspecified),19% (inactive)
12,C[n+]1c(-c2ccc(/C=N/NC(=O)c3ccc(C(=O)N/N=C/c4ccc(-c5cn6ccccc6[n+]5C)cc4)cc3)cc2)cn2ccccc21,50% (inactive)
13,CCN(CC)CCC(=O)Nc1ccc2sc3ccccc3c(=O)c2n1,-6% (inactive)
14,O=[N+]([O-])c1ccc2nc(=S)[nH]n2c1,-133% (inactive)
15,O=C(c1ccccc1)[C@H]1Nc2ccc(Cl)cc2[C@H]2OCCC[C@@H]12,-24% (inactive)
16,COc1cc([N+](=O)[O-])c2ncccc2c1Br,53% (inactive)
17,O=S(=O)(c1cccc(C(F)(F)F)c1)N1c2ccccc2-n2cccc2C1c1cccnc1 (stereo unspecified),34% (inactive)
18,CC(C)(C)OC(=O)NCCCCC(NC(=O)C(Cc1c[nH]c2ccccc12)NC(=O)OCC1c2ccccc2-c2ccccc21)C(=O)O (stereo unspecified) (Fmoc-Trp-Lys(Boc)-OH; configuration not given here),-11% (inactive)
